Records with an inconclusive call do not appear. Entries that show only a call come without a potency. Activity calls are given as the source filed them. Calls follow the shape of the dose curve; as a rule, active = well fitted inhibition curve with a large enough effect; inconclusive = small, poorly fitted or top-dose-only effect; inactive = no such curve, though single readings can be large or run the other way.
Experiment: P-glycoprotein substrates identified in KB-3-1 adenocarcinoma cell line, qHTS therapeutic library screen (AID 1346986); also: nearly all actives have a fitted effect of over 60% in size;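 also: potency is for cytotoxicity meaning loss of cell viability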
Settings: KB-3-1 parental cells viability, CellTiter-Glo, 72 h; series mostly up to 44.5 µM
Protocol: The ATP-binding cassette transporters P-glycoprotein (P-gp) is known to limit brain penetration of many chemotherapy drugs. […] We used the CellTiter-Glo viability assay to test library compounds against the parental KB-3-1 human cervical adenocarcinoma cell line and the colchicine-selected sub-line KB-8-5-11 that over-expresses P-gp. KB-8-5-11 cells were also tested in the presence of a P-gp inhibitor (tariquidar) to assess reversability of transporter-mediated resistance. Of the tested compounds, a total of 90 P-gp substrates were identified including 55 newly identified P-gp substrates. Substrates were confirmed using an orthogonal killing assay against HEK-293 cells transfected with P-gp. As exemplars, we confirmed that AT7159 (cyclin-dependent kinase inhibitor); AT9283, (Janus kinase 2/3 inhibitor); ispinesib (kinesin spindle protein inhibitor); gedatolisib (PKI-587, phosphoinositide 3-kinase/mammalian target of rampamycin inhibitor); GSK-690693 (AKT inhibitor); and KW-2478 (heat shock protein 90 inhibitor) were substrates , and direct ATPase stimulation was assessed. ABCG2 was also found to confer high levels of resistance to AT9283, GSK-690693 and gedatolisib, while ispinesib, AT7519 and KW-2478 were weaker substrates.
The HeLa derivative cell line, KB-3-1, and its colchicine-selected, P-gp-overexpressing subline, KB-8-5-11 were maintained in DMEM with 10% FCS and Pen/Strep with glutamine at 37 degree C in 5% CO2. For KB-8-5-11 cells, colchicine was added to the medium at a concentration of 100 ng/mL. HEK-293 cells transfected with empty vector (pcDNA) or vector containing human ABCB1 (MDR-19) or ABCG2 (R-5) have been described previously (Robey, Lin, Qiu, Chan & Bates, 2011) and were maintained in EMEM supplemented with 10% FCS, Pen/Strep and glutamine with 2 mg/ml G418 to select for the expression of the transporter. Cultures were confirmed to be free of mycoplasma infection using the MycoAlert Mycoplasma Detection Kit (Lonza, Walkersville, MD). For the screen, assay medium was identical to culture medium except for KB-8-5-11 where colchicine was excluded from the medium.
All cell lines were plated into 1536-well plates at 500 cells/well in 5 uL media. Compounds were then pinned in dose-response using a 1536-head pin tool (Kalypsis, San Diego, CA) and plates were incubated at 37 degree C in 5% CO2 for an additional 72 h. CellTiter-Glo reagent (Promega) was dispensed into the wells, incubated for 5 min and luminescence was read on a ViewLux instrument (Perkin-Elmer). Cytotoxic compounds were defined as those that yielded a curve class of -1.1, -1.2, -2.1, -2.2, -2.3, or -2.4, a maximum response of >50% and an AC50 of < 10 uM. Cherry-picked hits from screening analysis were tested with both the KB pair of cell lines, and the pcDNA (empty vector control) and MDR-19 (P-gp overexpressing) pair were tested, in the absence and presence of tariquidar.
Potency is read from the fitted curve at half-maximal effect.

SMILES	Potency	outcome
COc1cc(O)cc(/C=C/c2ccc(O[C@@H]3O[C@H](CO)[C@@H](O)[C@H](O)[C@H]3O)cc2)c1	inactive	–
COC(=O)CC(O)CC(O)/C=C/c1c(C)ccc2c1C(O)CC(C)C2 (stereo not given)	inactive	–
COc1cc([C@H]2c3cc(O)c(OC)cc3C[C@@H](CO[C@@H]3O[C@H](CO)[C@@H](O)[C@H](O)[C@H]3O)[C@@H]2CO)ccc1O	inactive	–
O=C1CCC(=O)N(O)CCCCCNC(=O)CCC(=O)N(O)CCOCCNC(=O)CCC(=O)N(O)CCCCCN1	inactive	–
CC(=O)O[C@H]1CC[C@@]2(C)C(CC[C@@H](C)[C@]23Cc2c(O)cc4c(c2O3)CN([C@@H](CCC(=O)O)C(=O)O)C4=O)C1(C)C (stereo not given in full)	inactive	–
CC(=O)N1CCN(C(=O)Cc2ccc(Nc3ncc(F)c(Nc4ccc(C(=O)Nc5ccccc5Cl)cc4)n3)cc2)CC1	2910 nM (active)	–
CCC(C)/C=C(C)/C=C/c1cc2c(cn1)C(=O)C(C)(OC(C)=O)C(O)=C2Cl (stereo not given)	inactive	–
COC(=O)C1=CO[C@@H](O[C@@H]2O[C@H](CO)[C@@H](O)[C@H](O)[C@H]2O)[C@@H]2C(COC(C)=O)=C[C@H](O)[C@H]12	inactive	–
CC(C)=CC/C=C(\C)[C@H]1CC[C@]2(C)[C@@H]1[C@H](O)C[C@@H]1[C@@]3(C)CC[C@H](O)C(C)(C)[C@@H]3[C@@H](O[C@@H]3O[C@H](CO)[C@@H](O)[C@H](O)[C@H]3O)C[C@]12C	inactive	–
C=C1C(O)C[C@@H]2C(C(=O)O)=CO[C@@H](O[C@@H]3O[C@H](CO)[C@@H](O)[C@H](O)[C@H]3OC(=O)c3ccc(O)cc3)[C@H]12 (stereo not given in full)	inactive	–
N#C[C@@H]1CCCN1C(=O)CNC12CC3CC(CC(O)(C3)C1)C2	inactive	–
C[C@H](CCC(=O)O)[C@H]1CC[C@H]2[C@@H]3C[C@H](O)[C@@H]4C[C@H](O)CC[C@]4(C)[C@H]3CC[C@]12C	inactive	–
CC1=C(C(=O)OCc2ccccc2)C(c2ccc(-c3ccccc3)cc2)NC(=O)N1CCCCCC(=O)O (stereo not given)	inactive	–
COc1c2cc(c(O)c1OC)-c1cc(ccc1O)CCC(O)CCCC2 (stereo not given)	inactive	–
COc1cc2ncnc(Nc3cccc(Cl)c3F)c2cc1OC(=O)N1CCN(C)C[C@H]1C	inactive	–
Cn1cc(-c2ccc3nnc(Sc4ccc5nn(C)cc5c4)n3n2)cn1	inactive	–
Cn1c(=O)n(-c2ccc(C(C)(C)C#N)cc2)c2c3cc(C#Cc4cccnc4)ccc3ncc21	126 nM (active)	–
COc1cc(O)c2c(c1)C1=CC(O)C(O)CC1(C)OC2=O (stereo not given)	inactive	–
COc1ccc(CNC(=O)c2cc(-c3cncc(C)c3)ncc2-c2nccs2)nc1OC	inactive	–
C=C1[C@H](OC(C)=O)[C@H]2[C@@H](OC(C)=O)[C@](C)(OC(C)=O)C[C@]2(OC(C)=O)C(=O)[C@H](C)/C=C/C(C)(C)C(=O)[C@H](OC(=O)C(C)CC)[C@H]1OC(C)=O (stereo not given in full)	inactive	–

SMILES	Potency	outcome
CC1OC(OC2C(O)C(OC3CCC4(C)C(CCC5(C)C4CC=C4C6CC(C)(COC7OC(CO)C(O)C(O)C7O)CC(O)C6(C)CCC45C)C3(C)C)OC(C(=O)O)C2O)C(O)C(O)C1OC1OCC(O)C(O)C1O (stereo not given)	–	inactive [at 9.29 µM]
CC1(C)CC[C@]2(C(=O)O[C@@H]3O[C@H](CO)[C@@H](O)[C@H](O)[C@H]3O)CC[C@]3(C)C(=CCC4[C@@]5(C)C[C@@H](O)[C@H](O)C(C)(C)C5[C@H](O)C[C@]43C)[C@@H]2[C@@H]1O (stereo not given in full)	inactive	–
O=C(O)Cc1cn(C2OCC(O)C(O)C2O[C@@H]2O[C@H](CO)[C@@H](O)[C@H](O)[C@H]2O)c2ccccc12 (stereo not given in full)	inactive	–
CC1(O)CCCC2(C)C1CCC13CC(CO)C(CCC12)C3 (stereo not given)	inactive	–
CC(C)=CCC/C(C)=C/CCC1(C)Oc2c(c(O)cc3c2CN(C(CCC(=O)O)C(=O)O)C3=O)CC1O (stereo not given)	inactive	–
COc1c2c(c(C)c3c1C(=O)OC3)O[C@@]1(C)CC(O)C(C(C)(C)O)[C@](C)(CCC(=O)O)[C@H]1C2 (stereo not given in full)	inactive	–
C[C@@H]1O[C@@H](OC[C@H]2O[C@@H](OC(CCCCc3ccc(O)cc3)CCc3ccc(O)cc3)[C@H](O)[C@@H](O)[C@@H]2O)[C@H](O)[C@H](O)[C@H]1O (stereo not given in full)	inactive	–
CC[C@@H](O)C[C@@H]1C(C)=C[C@@H]2CCCC[C@@H]2[C@@]1(C)C(=O)O	inactive	–
CCN1CCN(Cc2ccc(NC(=O)c3ccc(C)c(NC(=O)c4cncc(-c5cccs5)c4)c3)cc2C(F)(F)F)CC1	2060 nM (active)	–
OC1CCC(Nc2ncc3nc(Nc4c(F)cc(F)cc4F)n([C@H]4CCOC4)c3n2)CC1 (stereo not given in full)	inactive	–
COc1ccc(/C=C\C(=O)O)c(O[C@@H]2O[C@H](CO)[C@@H](O)[C@H](O)[C@H]2O)c1	inactive	–
CC12CCC3c4ccc(O)cc4CCC3C1CC(OC1OC(C(=O)O)C(O)C(O)C1O)C2O (stereo not given)	inactive	–
COc1cc2c(cc1O)[C@H](c1ccc(O[C@@H]3O[C@H](CO)[C@@H](O)[C@H](O)[C@H]3O)c(OC)c1)[C@@H](CO)[C@](O)(CO)C2	inactive	–
O=C(O)[C@H](Cc1ccc(Nc2nccc3ccncc23)cc1)NC1=C(Br)C(=O)C12CCCCC2	inactive	–
C=C[C@H]1[C@H](O[C@@H]2O[C@H](CO)[C@@H](O)[C@H](O)[C@H]2O)OC=C(C(=O)OC)[C@H]1CCOC(=O)c1cc(O)c(O)c(O)c1	inactive	–
CC1=C2C[C@H]3O[C@@]3(C)CCC3O[C@@]3(C)C[C@@]2(O)OC1=O (stereo not given in full)	inactive	–
O=C(O)CCCCCC[C@H]1C(=O)NC(=O)N1CC[C@@H](O)C1CCCCC1	inactive	–
C=C1[C@H](OC(C)=O)[C@H]2[C@@H](OC(C)=O)[C@](C)(OC(C)=O)C[C@]2(OC(C)=O)C(=O)[C@H](C)/C=C/C(C)(C)C(=O)[C@H](OC(=O)C(C)C)[C@H]1OC(C)=O	inactive	–
CCCOC(c1cc2nccc(C(=O)O)c2[nH]1)c1ccccc1Cl (stereo not given)	inactive	–
Cc1noc(=O)c2ccc(NC(=O)C(O)(CC(C)(C)c3cccc4c3OCC4)C(F)(F)F)cc12 (stereo not given)	inactive	–
